A selection: hits, their analogues and other compounds. The true share with any hit is near 18%.
TDP1 inh = qHTS Assay for Inhibitors of Tyrosyl-DNA Phosphodiesterase (TDP1); Tyrosyl-DNA phosphodiesterase 1 (Homo sapiens), Q9NUW8; recombinant TDP1, AlphaScreen DNA substrate cleavage; Potency, µM (top dose mostly 130 µM), inactives show top-dose activity change, negative = inhibition, usual class: inhibitors; 0.28% of 350,000 active; AID 485290, 2010; further: potency means the concentration at half of the fitted maximal effect; on the % scale 0 is the no-effect control and ±100 the full control effect; nearly all actives have a fitted effect of over 40% in size
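Enzyme-compound mixtures sat 15 min at room temperature, followed by a 5 min reaction with 15 nM final substrate and 10 min with AlphaScreen beads. Recombinant human Tdp1 was used at 1 nM final.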
DT40 TDP1 no CPT = qHTS for Inhibitors of human tyrosyl-DNA phosphodiesterase 1 (TDP1): qHTS in cells in absence of CPT | DT40 Tdp1-/- hTDP1 cells, no CPT, ATP luminescence, 48 h | Potency, µM (doses to about 46.2 µM), inactives show top-dose activity change, negative = growth inhibition, hits mostly inhibitors | 15% of 420,000 active | AID 686978, 2013; further: potency means the concentration at half of the fitted maximal effect; on the % scale 0 is the no-effect control and ±100 the full control effect; nearly all actives have a fitted effect of over 55% in size
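Growth kinetics read by CellTiter-Glo luminescence after ≥48 hr at 37 °C. Cells: DT40 Tdp1-/- stably carrying human TDP1, 400 per well, compound exposure in the absence of CPT (DMSO vehicle).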
IL1B secr inh = qHTS for Inhibitors of Inflammasome Signaling: IL-1-beta AlphaLISA Primary Screen; THP-1 LPS/ATP IL-1B secretion, AlphaLISA, 16 h; hits give low values; activity change, % at 57.5 µM; AID 743279, 2014; 4.7% of 360,000 active; in the data active means activity change below about -50%; inconclusive means mostly about -30% to -49%; further: on the % scale 0 is the no-effect control and ±100 the full control effect
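THP-1 cells pretreated 1 hr with compounds (up to 57.5 uM final), then stimulated with LPS (250 ng/mL final) plus ATP (1.25 mM final); secreted IL-1B measured by AlphaLISA after 16 hr, decreased signal indicating inhibition.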
TDP1 cell CPT = qHTS for Inhibitors of human tyrosyl-DNA phosphodiesterase 1 (TDP1): qHTS in cells in presence of CPT. chicken DT40 Tdp1-/-;hTDP1 cells + 20 nM CPT, ATP luminescence, 48 h. Potency, µM (top dose mostly 46.2 µM), for inactives: top-dose activity change, negative = growth inhibition, actives largely listed as inhibitors. 12% of 420,000 active; further: potency means the concentration at half of the fitted maximal effect; on the % scale 0 is the no-effect control and ±100 the full control effect; nearly all actives have a fitted effect of over 55% in size
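Chicken DT40 Tdp1-/- cells complemented with human TDP1, 400 cells/well, exposed to compounds plus 20 nM camptothecin for at least 48 h at 37 C; viability read as ATP content by CellTiter-Glo luminescence.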
HepG2 viability = qHTS for Inhibitors of TGF-b: Cytotox Counterscreen; HepG2 CAGA-GFP viability, ATP luminescence, 18 h; Potency, µM (top dose mostly 46.1 µM), for inactives: at the top dose activity change, negative = cytotoxicity, most hits filed as cytotoxic; 0.76% of 410,000 active; further: potency means the concentration at half of the fitted maximal effect
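CellTiter-Glo luminescence gave cytotoxicity after 18 hours at 37 degrees C. The cells were HepG2 CAGA-GFP in 1% FBS DMEM, stimulated with 500 pg/mL TGF-beta after compound addition. %Activity was normalised to no-cell wells (complete cell-killing) and DMSO (no toxicity), and curves were fitted and classified.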
TGFb SMAD3 inh = qHTS for Inhibitors of TGF-b | AID 588855, 2011 | Potency, µM (titrated, usually from 46.1 µM), inactives show at the top dose activity, negative = inhibition, hits mostly inhibitors | 1.2% of 410,000 active | HepG2 CAGA-GFP TGF-b/SMAD3 reporter, GFP fluorescence, 18 h; TGF-beta stimulated, 500 pg/mL final; further: potency means the concentration at half of the fitted maximal effect; on the % scale 0 is the no-effect control and ±100 the full control effect; nearly all actives have a fitted effect of over 65% in size
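GFP signal (ex488/em500-530) from TGF-beta-stimulated HEPG2 CAGA-GFP cells, 500 pg/mL final, 18 h at 37 degrees C in DMEM plus 1% FBS, normalized to unstimulated and DMSO-stimulated controls.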
The depositor's hits bear a star; ? = inconclusive; nt = not tested or not shown; ! = a repeat was not active; [ ] = remark or other dose. Unless noted, the call rests on the fitted dose curve; in most records, active means well fitted curve in the direction sought with a large enough effect; inconclusive means small, poorly fitted or top-dose-only effect, or another doubt; inactive means no such curve, though single readings can be large; an effect the other way counts as inactive or inconclusive.

SMILES | TDP1 inh | DT40 TDP1 no CPT | IL1B secr inh | TDP1 cell CPT | HepG2 viability | TGFb SMAD3 inh
Cc1oc(-c2ccc(C(=O)NCc3cccc(F)c3)cc2)nc1COc1ccccc1 | 0% | -30% | nt | -23% | -19% | 2%
COc1cccc(C(=O)Nc2ccc(-c3nnc(-c4ccco4)o3)cc2)c1 | 0% | 10µM* | -19 | ? | -25% | 6%
CC(C)N(C)Cc1nnnn1CC(=O)NCCc1cccc(C(F)(F)F)c1 | 5% | -9% | 2 | 20% | 2% | ?
COc1ccc2c(c1)c1c(c(=O)n(-c3ccc(F)c(Cl)c3)c(=O)n1Cc1cccc(C)c1)n2C | -3% | ? | nt | ? | -5% | 16%
CCc1nnc(NC(=O)Cc2ccc(OC)c(OC)c2)s1 | 3% | 8% | 6 | 0% | -8% | -2%
Cc1ccc(S(=O)(=O)N2C[C@H]3n4c(=O)ccc(=O)n4C[C@H](OC(=O)Nc4cccs4)[C@@]3(O)C2)cc1 | nt | ? | -79* | ? | -7% | -24%
CCN(C(=O)COC(=O)c1ccc2[nH]c(C)c(C)c2c1)c1c(N)n(Cc2ccccc2)c(=O)[nH]c1=O | nt | -30% | 0 | 18µM* | 7% | 13%
Cc1ccc2[nH]c(=O)c3cc(C(=O)N4CCN(c5ccccc5)CC4)sc3c2c1 | 0% | ? | nt | -16% | 1% | ?
CCNC(=S)NN(c1ccccc1)c1ccccc1 | -3% | -7% | 5 | -11% | 1% | -2%
COc1ccc(C(=O)NCCCNC(=O)c2ccccn2)cc1 | 0% | 2% | 10 | 0% | 10% | 0%
COc1cc(/C=C/c2ccnc3ccccc23)cc(OC)c1OC | nt | 11µM* | nt | 11µM* | -30% | -4%
N#C/C(=N\O)c1nc2ccccc2s1 | -3% | 0% | 55 | 3% | 3% | 20%
Cc1ccc(C(=O)Nc2ccc(S(=O)(=O)N3CCOCC3)cc2)cc1Br | nt | ? | nt | -1% | -14% | -18%
CCN(CC)CCNC(=O)c1ccc(NC(=O)c2cccc(S(=O)(=O)N3CCc4ccccc43)c2)cc1 | -5% | ? | -85* | ? | -48% | ?
CCC(=O)c1ccc(-c2ccccc2)cc1 | 0% | 2% | 19 | 7% | -59% | 1%
COc1ccc(OC2C(=O)N(CCc3ccc(OC)c(OC)c3)C2c2ccc3c(c2)OCO3)cc1 (stereo not given) | 6% | 13µM* | ? | 18µM* | -13% | 5%
Cc1ccc(S(=O)(=O)Nc2ccc(-n3c(C)nc4ccccc4c3=O)cc2)cc1 | 5% | -14% | ? | -23% | -4% | 0%
Cc1ccccc1Cn1c(C)c(C(=O)N(C)Cc2ccc(F)cc2)sc1=O | nt | 18µM* | -19 | ? | -5% | -28%
Cc1ccc2[nH]c(C)cc(=S)c2c1 | 1% | 16µM* | -69* | 13µM* | 0% | -13%
COc1cccc(-c2nn(C)c3sc(C(=O)NCCCN(C)Cc4ccccc4)cc23)c1 | nt | 16µM* | -79* | ? | -22% | -11%
